Assay results taken from paper PMC7862700, “An all-to-all approach to the identification of sequence-specific readers for epigenetic DNA modifications on cytosine”.

Legend:
Experiment in all cases: DAPPL (digital affinity profiling via proximity ligation, sequencing); 10 mM Tris-HCl pH 7.5, 50 mM NaCl, 1 mM DTT, 4% glycerol, room temperature, 30 min; GST-TFs on glutathione beads, 16-mer random dsDNA library, 0.1% formaldehyde crosslink after washing; high values mean tight binding
FEV = target: T1, FEV (Homo sapiens, UniProt Q99581 1-238); conditions: protein: recombinant; tags: N-terminal GST; dsDNA, one strand shown
T1 sequence: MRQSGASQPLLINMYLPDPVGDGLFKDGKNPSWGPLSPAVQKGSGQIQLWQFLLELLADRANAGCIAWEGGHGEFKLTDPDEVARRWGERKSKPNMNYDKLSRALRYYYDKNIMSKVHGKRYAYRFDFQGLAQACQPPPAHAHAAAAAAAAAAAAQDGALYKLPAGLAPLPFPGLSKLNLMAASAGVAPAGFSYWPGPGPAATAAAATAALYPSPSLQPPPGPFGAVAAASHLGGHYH
Procedure, shortened: (§1)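 Pools of DNA-barcoded human transcription factors, expressed in yeast as GST fusions on glutathione beads and combined with a tag-only sample, were incubated with 200 nmole of a 16-mer random double-stranded DNA library. Incubation took 30 min at room temperature in Tris/NaCl/DTT/glycerol buffer and was followed by washing, 0.1% formaldehyde crosslinking, proximity ligation (BsaI/T4 ligase, 1 h, 37 °C), PCR amplification and sequencing on an Illumina NextSeq500. Binding signal is the ratio of a hexamer's read frequency for a factor to its frequency for the tag-only sample.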

ETV5 = ETV5 (Homo sapiens, UniProt P41161 1-510); conditions: protein: recombinant; tags: N-terminal GST; dsDNA, one strand shown
Chain of ETV5 (P41161 whole entry): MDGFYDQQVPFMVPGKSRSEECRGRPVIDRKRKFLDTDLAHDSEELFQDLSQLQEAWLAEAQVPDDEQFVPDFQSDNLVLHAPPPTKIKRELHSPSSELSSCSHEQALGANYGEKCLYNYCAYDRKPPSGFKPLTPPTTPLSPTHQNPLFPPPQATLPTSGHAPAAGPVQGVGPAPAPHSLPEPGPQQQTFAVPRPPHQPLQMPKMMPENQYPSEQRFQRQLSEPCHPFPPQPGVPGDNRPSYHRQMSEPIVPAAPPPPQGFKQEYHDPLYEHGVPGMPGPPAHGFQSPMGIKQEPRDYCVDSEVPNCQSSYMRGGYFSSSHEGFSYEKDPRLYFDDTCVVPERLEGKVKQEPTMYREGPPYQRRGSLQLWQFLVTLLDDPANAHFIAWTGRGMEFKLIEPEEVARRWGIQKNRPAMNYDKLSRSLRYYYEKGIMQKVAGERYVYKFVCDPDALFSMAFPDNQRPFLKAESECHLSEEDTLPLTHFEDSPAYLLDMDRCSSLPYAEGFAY
Procedure, shortened: as §1

HSF1 = HSF1 (Homo sapiens, UniProt Q00613 1-529); conditions: protein: recombinant; tags: N-terminal GST; chain copies: 3; dsDNA, one strand shown
Chain of HSF1 (Q00613 whole entry): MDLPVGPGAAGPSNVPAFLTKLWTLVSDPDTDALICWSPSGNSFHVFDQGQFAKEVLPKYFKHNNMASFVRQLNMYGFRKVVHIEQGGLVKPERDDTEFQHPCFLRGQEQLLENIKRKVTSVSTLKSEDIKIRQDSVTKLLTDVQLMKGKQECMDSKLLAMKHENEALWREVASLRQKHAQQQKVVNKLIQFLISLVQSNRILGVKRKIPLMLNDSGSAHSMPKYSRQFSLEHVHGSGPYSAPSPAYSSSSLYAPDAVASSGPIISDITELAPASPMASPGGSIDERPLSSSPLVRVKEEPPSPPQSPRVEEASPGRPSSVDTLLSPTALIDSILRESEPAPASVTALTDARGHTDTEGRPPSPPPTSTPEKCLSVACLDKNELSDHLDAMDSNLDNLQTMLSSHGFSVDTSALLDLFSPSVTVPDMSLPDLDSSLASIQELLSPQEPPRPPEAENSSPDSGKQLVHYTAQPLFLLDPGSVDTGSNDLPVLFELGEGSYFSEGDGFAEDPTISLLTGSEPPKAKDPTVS
Procedure, shortened: as §1

SPIC = target: T2, SPIC (Homo sapiens, UniProt Q8N5J4 1-248); conditions: protein: recombinant; tags: N-terminal GST; dsDNA, one strand shown
T2 sequence: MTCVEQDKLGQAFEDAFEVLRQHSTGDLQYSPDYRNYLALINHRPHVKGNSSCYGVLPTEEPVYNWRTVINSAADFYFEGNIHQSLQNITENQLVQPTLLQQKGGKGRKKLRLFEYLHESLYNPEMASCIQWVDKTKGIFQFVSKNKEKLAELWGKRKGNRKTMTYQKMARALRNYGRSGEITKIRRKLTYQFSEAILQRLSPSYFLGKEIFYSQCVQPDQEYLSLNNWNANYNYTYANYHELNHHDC
Procedure, shortened: as §1

ELF4 = ELF4 (Homo sapiens, UniProt Q99607 1-663); conditions: protein: recombinant; tags: N-terminal GST; dsDNA, one strand shown
Chain of ELF4 (Q99607 whole entry): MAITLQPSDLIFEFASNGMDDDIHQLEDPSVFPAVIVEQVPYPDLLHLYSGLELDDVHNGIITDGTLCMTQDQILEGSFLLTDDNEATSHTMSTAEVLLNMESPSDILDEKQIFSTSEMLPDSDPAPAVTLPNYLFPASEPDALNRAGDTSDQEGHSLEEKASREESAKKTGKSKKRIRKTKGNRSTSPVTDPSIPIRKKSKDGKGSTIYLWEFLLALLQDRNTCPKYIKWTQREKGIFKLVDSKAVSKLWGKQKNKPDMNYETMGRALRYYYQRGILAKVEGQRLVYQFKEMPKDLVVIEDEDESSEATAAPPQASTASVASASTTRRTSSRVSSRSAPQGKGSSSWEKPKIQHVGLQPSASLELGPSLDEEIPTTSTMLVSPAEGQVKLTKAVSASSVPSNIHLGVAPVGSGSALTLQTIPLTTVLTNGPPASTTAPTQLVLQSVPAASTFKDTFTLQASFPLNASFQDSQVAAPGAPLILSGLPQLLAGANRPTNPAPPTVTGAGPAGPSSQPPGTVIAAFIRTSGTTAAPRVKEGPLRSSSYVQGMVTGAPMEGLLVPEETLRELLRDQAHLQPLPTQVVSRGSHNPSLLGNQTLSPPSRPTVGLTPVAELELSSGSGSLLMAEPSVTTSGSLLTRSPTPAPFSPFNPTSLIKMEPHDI
Procedure, shortened: as §1

ELK4 = target: T3, ELK4 (Homo sapiens, UniProt P28324-2 1-405); conditions: protein: recombinant; tags: N-terminal GST; dsDNA, one strand shown
T3 sequence: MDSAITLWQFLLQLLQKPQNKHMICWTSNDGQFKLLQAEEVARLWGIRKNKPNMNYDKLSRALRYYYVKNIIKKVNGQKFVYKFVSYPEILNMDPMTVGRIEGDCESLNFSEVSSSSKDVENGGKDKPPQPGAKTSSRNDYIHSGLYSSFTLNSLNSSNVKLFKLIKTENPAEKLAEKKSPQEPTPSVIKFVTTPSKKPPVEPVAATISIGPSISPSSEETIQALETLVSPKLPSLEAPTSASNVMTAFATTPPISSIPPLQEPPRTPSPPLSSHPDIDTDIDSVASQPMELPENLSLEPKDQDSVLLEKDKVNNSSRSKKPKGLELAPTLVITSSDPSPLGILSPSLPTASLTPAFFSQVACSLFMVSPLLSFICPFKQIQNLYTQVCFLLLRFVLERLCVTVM
Procedure, shortened: as §1

ETV2 = target: T4, ETV2 (Homo sapiens, UniProt O00321 1-342); conditions: protein: recombinant; tags: N-terminal GST; dsDNA, one strand shown
T4 sequence: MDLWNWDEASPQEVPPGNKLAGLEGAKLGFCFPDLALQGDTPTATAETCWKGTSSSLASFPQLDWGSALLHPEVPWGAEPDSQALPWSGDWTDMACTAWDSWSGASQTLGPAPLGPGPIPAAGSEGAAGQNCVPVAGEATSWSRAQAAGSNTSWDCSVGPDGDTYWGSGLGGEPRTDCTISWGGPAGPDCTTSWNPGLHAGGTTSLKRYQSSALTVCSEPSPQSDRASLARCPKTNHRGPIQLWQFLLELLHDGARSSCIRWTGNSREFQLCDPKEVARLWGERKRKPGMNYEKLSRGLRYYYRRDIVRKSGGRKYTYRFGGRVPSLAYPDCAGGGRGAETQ
Procedure, shortened: as §1

ELF3 = target: T5, ELF3 (Homo sapiens, UniProt P78545 1-371); conditions: protein: recombinant; tags: N-terminal GST; dsDNA, one strand shown
T5 sequence: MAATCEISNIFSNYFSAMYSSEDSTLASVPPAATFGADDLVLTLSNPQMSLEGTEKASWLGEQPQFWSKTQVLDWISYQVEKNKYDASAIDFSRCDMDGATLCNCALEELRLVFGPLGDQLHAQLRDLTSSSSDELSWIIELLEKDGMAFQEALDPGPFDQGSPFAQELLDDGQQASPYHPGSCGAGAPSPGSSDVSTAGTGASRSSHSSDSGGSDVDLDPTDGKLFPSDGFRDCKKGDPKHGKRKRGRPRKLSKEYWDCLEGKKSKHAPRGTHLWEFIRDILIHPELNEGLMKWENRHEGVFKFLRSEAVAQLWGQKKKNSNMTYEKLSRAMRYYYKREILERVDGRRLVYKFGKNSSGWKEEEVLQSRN
Procedure, shortened: as §1

CRX = CRX (Homo sapiens, UniProt O43186 1-299); conditions: protein: recombinant; tags: N-terminal GST; dsDNA, one strand shown
Chain of CRX (O43186 whole entry): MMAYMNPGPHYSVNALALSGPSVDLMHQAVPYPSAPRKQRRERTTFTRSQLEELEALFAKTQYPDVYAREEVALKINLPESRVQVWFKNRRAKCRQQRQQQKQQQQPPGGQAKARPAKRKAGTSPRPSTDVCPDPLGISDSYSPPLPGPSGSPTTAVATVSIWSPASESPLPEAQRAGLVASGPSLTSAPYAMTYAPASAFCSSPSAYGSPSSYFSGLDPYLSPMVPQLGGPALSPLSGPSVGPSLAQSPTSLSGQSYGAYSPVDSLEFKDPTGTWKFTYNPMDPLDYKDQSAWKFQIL
Procedure, shortened: as §1

ETV1 = ETV1 (Homo sapiens, UniProt P50549 1-477); conditions: protein: recombinant; tags: N-terminal GST; dsDNA, one strand shown
Chain of ETV1 (P50549 whole entry): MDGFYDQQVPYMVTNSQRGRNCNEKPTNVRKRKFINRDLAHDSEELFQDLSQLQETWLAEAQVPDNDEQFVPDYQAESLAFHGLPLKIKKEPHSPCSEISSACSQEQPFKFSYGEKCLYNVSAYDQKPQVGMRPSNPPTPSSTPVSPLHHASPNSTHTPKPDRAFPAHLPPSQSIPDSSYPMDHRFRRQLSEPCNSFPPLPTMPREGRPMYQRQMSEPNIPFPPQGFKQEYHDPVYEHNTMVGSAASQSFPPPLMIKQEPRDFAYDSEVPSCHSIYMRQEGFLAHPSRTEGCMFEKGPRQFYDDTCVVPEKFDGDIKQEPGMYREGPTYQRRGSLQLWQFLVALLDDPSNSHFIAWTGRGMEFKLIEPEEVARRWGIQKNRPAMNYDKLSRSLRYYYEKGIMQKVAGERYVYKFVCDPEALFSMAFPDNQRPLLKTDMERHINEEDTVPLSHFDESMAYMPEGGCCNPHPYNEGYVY
Procedure, shortened: as §1

Sequence | binding signal (FEV) | binding signal (ETV5) | binding signal (HSF1) | binding signal (SPIC) | binding signal (ELF4) | binding signal (ELK4) | binding signal (ETV2) | binding signal (ELF3) | binding signal (CRX) | binding signal (ETV1)
ATAATT | 1.25 fold enrichment (6-mer frequency, TF over GST control) | 1.37 fold enrichment (6-mer frequency, TF over GST control) | 1.76 fold enrichment (6-mer frequency, TF over GST control) | 1.41 fold enrichment (6-mer frequency, TF over GST control) | 1.25 fold enrichment (6-mer frequency, TF over GST control) | 1.33 fold enrichment (6-mer frequency, TF over GST control) | 1.5 fold enrichment (6-mer frequency, TF over GST control) | 1.34 fold enrichment (6-mer frequency, TF over GST control) | 2.16 fold enrichment (6-mer frequency, TF over GST control) | 1.34 fold enrichment (6-mer frequency, TF over GST control)
TGACCT | 1.69 fold enrichment (6-mer frequency, TF over GST control) | 1.68 fold enrichment (6-mer frequency, TF over GST control) | 1.5 fold enrichment (6-mer frequency, TF over GST control) | 1.79 fold enrichment (6-mer frequency, TF over GST control) | 1.82 fold enrichment (6-mer frequency, TF over GST control) | 1.74 fold enrichment (6-mer frequency, TF over GST control) | 1.65 fold enrichment (6-mer frequency, TF over GST control) | 1.68 fold enrichment (6-mer frequency, TF over GST control) | 1.36 fold enrichment (6-mer frequency, TF over GST control) | 1.88 fold enrichment (6-mer frequency, TF over GST control)
TTGAGG | 1.06 fold enrichment (6-mer frequency, TF over GST control) | 1.09 fold enrichment (6-mer frequency, TF over GST control) | 1.01 fold enrichment (6-mer frequency, TF over GST control) | 1.26 fold enrichment (6-mer frequency, TF over GST control) | 1.13 fold enrichment (6-mer frequency, TF over GST control) | 1.23 fold enrichment (6-mer frequency, TF over GST control) | 1.1 fold enrichment (6-mer frequency, TF over GST control) | 1.05 fold enrichment (6-mer frequency, TF over GST control) | 1.02 fold enrichment (6-mer frequency, TF over GST control) | 1.06 fold enrichment (6-mer frequency, TF over GST control)
TTATAA | 1.16 fold enrichment (6-mer frequency, TF over GST control) | 1.13 fold enrichment (6-mer frequency, TF over GST control) | 1.79 fold enrichment (6-mer frequency, TF over GST control) | 1.2 fold enrichment (6-mer frequency, TF over GST control) | 1.11 fold enrichment (6-mer frequency, TF over GST control) | 1.14 fold enrichment (6-mer frequency, TF over GST control) | 1.12 fold enrichment (6-mer frequency, TF over GST control) | 1.32 fold enrichment (6-mer frequency, TF over GST control) | 2.9 fold enrichment (6-mer frequency, TF over GST control) | 1.13 fold enrichment (6-mer frequency, TF over GST control)
TCCTTA | 1.48 fold enrichment (6-mer frequency, TF over GST control) | 1.52 fold enrichment (6-mer frequency, TF over GST control) | 1.54 fold enrichment (6-mer frequency, TF over GST control) | 1.66 fold enrichment (6-mer frequency, TF over GST control) | 1.56 fold enrichment (6-mer frequency, TF over GST control) | 1.41 fold enrichment (6-mer frequency, TF over GST control) | 1.59 fold enrichment (6-mer frequency, TF over GST control) | 1.43 fold enrichment (6-mer frequency, TF over GST control) | 1.83 fold enrichment (6-mer frequency, TF over GST control) | 1.56 fold enrichment (6-mer frequency, TF over GST control)
ACGTTA | 1.13 fold enrichment (6-mer frequency, TF over GST control) | 1.11 fold enrichment (6-mer frequency, TF over GST control) | 1.04 fold enrichment (6-mer frequency, TF over GST control) | 1.18 fold enrichment (6-mer frequency, TF over GST control) | 1.11 fold enrichment (6-mer frequency, TF over GST control) | 1.03 fold enrichment (6-mer frequency, TF over GST control) | 1.28 fold enrichment (6-mer frequency, TF over GST control) | 1.09 fold enrichment (6-mer frequency, TF over GST control) | 1.17 fold enrichment (6-mer frequency, TF over GST control) | 1.05 fold enrichment (6-mer frequency, TF over GST control)
GCCCCT | 1.39 fold enrichment (6-mer frequency, TF over GST control) | 1.39 fold enrichment (6-mer frequency, TF over GST control) | 1.13 fold enrichment (6-mer frequency, TF over GST control) | 1.22 fold enrichment (6-mer frequency, TF over GST control) | 1.4 fold enrichment (6-mer frequency, TF over GST control) | 1.37 fold enrichment (6-mer frequency, TF over GST control) | 1.28 fold enrichment (6-mer frequency, TF over GST control) | 1.24 fold enrichment (6-mer frequency, TF over GST control) | 1.12 fold enrichment (6-mer frequency, TF over GST control) | 1.34 fold enrichment (6-mer frequency, TF over GST control)
CGCTTA | 1.2 fold enrichment (6-mer frequency, TF over GST control) | 1.29 fold enrichment (6-mer frequency, TF over GST control) | 1.53 fold enrichment (6-mer frequency, TF over GST control) | 1.22 fold enrichment (6-mer frequency, TF over GST control) | 1.29 fold enrichment (6-mer frequency, TF over GST control) | 1.32 fold enrichment (6-mer frequency, TF over GST control) | 1.1 fold enrichment (6-mer frequency, TF over GST control) | 1.29 fold enrichment (6-mer frequency, TF over GST control) | 2.11 fold enrichment (6-mer frequency, TF over GST control) | 1.24 fold enrichment (6-mer frequency, TF over GST control)
